# Measurements taken from ChEMBL document CHEMBL5724796, “Tm Shift (DSF) assay results for EUbOPEN Chemogenomics Library” (2024).
# Residues, ends and D or L forms follow the SMILES beside them. *: point of attachment. Cbz = O=C(OCc1ccccc1)*; Boc = CC(C)(C)OC(=O)*; CH2F = FC*
# Columns and labels:
# Settings in all cases: Compound concentration 20.0 uM
# [1] = molecular target: Tyrosine-protein kinase ABL1 (Homo sapiens) (UniProt P00519)
# [2] = molecular target: Bromodomain-containing protein 4 (Homo sapiens) (UniProt O60885)
# [3] = molecular target: Cyclin-dependent kinase 2 (Homo sapiens) (UniProt P24941)
# [4] = molecular target: Casein kinase I isoform delta (Homo sapiens) (UniProt P48730)
# Chain of Casein kinase I isoform delta (Homo sapiens) (P48730 whole entry, looked up, canonical isoform): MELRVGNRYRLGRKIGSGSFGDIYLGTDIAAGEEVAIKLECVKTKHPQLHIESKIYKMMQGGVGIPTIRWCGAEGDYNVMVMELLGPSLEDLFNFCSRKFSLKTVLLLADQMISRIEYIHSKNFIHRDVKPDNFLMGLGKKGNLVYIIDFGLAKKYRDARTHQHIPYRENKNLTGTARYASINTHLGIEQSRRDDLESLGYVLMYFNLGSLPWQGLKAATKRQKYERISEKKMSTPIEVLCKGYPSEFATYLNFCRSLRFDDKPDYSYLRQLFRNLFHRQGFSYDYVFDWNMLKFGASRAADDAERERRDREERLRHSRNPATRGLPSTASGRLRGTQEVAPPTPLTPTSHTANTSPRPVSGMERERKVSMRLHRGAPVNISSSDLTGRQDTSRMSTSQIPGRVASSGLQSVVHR
# [5] = molecular target: Glycogen synthase kinase-3 beta (Homo sapiens) (UniProt P49841)
# Chain of Glycogen synthase kinase-3 beta (Homo sapiens) (P49841 whole entry, looked up): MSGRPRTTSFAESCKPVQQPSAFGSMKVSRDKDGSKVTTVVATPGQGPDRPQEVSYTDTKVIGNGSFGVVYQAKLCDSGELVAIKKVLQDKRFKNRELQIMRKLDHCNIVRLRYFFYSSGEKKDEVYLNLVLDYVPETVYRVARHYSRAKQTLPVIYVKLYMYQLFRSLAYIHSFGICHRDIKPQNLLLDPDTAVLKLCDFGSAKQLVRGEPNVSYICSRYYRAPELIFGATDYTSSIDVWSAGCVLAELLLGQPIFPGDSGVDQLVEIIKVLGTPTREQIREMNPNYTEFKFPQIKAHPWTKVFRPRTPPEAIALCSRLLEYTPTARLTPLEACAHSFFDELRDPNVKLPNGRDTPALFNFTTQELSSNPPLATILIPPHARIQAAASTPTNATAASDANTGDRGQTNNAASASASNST
# [6] = molecular target: Mitogen-activated protein kinase 1 (Homo sapiens) (UniProt P28482)
# Chain of Mitogen-activated protein kinase 1 (Homo sapiens) (P28482 whole entry): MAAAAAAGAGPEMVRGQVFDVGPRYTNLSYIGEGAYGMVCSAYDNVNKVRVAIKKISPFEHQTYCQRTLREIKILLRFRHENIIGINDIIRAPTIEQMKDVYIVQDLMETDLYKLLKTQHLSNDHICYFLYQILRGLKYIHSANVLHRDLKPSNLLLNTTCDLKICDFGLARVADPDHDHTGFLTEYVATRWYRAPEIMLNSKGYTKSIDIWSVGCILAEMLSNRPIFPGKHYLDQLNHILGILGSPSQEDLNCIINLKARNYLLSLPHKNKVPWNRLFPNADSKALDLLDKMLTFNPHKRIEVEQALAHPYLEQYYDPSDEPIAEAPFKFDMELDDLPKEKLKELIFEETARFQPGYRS
# [7] = molecular target: T1, Aurora kinase A (Homo sapiens) (UniProt O14965)
# T1 sequence (whole entry): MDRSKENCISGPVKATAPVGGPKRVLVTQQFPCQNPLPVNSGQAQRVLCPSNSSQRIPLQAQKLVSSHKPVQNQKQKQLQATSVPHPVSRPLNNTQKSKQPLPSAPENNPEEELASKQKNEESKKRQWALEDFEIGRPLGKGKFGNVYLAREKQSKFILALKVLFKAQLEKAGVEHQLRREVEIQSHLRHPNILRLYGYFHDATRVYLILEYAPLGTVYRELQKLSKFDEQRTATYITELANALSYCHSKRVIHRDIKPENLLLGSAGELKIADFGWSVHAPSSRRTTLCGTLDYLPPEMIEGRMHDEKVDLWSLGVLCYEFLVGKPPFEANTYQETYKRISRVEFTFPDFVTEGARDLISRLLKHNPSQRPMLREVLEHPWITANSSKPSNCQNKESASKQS
# [8] = molecular target: T2, Transcription intermediary factor 1-alpha (Homo sapiens) (UniProt O15164)
# T2 sequence (whole entry): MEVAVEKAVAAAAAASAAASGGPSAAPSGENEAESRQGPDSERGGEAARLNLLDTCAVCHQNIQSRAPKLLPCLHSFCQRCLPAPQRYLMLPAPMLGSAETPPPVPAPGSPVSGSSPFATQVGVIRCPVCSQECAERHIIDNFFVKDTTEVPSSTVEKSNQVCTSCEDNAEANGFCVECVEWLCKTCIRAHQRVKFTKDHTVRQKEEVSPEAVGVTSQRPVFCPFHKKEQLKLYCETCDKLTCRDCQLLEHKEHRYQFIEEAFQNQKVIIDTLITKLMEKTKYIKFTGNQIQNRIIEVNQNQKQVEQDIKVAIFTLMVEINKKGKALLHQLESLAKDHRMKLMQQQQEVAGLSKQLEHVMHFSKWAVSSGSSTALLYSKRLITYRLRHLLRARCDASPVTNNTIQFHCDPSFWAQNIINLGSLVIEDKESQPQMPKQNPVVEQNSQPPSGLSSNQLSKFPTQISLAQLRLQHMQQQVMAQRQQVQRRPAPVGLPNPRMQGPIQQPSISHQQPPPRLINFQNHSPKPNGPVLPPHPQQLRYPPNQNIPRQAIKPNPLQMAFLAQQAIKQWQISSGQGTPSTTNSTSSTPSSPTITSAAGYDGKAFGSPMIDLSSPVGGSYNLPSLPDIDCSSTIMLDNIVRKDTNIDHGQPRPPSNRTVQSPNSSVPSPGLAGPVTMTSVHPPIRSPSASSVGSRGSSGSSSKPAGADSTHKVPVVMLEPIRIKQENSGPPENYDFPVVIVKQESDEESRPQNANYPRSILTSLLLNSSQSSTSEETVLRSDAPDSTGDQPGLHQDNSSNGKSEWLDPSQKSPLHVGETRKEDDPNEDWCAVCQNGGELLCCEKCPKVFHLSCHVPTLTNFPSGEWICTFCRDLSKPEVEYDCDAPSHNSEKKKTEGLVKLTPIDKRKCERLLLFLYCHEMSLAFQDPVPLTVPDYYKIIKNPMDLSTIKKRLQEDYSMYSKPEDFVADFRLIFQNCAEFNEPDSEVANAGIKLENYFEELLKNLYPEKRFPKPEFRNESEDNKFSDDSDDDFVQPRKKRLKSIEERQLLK
# Chain of Tyrosine-protein kinase ABL1 (Homo sapiens) (P00519 whole entry): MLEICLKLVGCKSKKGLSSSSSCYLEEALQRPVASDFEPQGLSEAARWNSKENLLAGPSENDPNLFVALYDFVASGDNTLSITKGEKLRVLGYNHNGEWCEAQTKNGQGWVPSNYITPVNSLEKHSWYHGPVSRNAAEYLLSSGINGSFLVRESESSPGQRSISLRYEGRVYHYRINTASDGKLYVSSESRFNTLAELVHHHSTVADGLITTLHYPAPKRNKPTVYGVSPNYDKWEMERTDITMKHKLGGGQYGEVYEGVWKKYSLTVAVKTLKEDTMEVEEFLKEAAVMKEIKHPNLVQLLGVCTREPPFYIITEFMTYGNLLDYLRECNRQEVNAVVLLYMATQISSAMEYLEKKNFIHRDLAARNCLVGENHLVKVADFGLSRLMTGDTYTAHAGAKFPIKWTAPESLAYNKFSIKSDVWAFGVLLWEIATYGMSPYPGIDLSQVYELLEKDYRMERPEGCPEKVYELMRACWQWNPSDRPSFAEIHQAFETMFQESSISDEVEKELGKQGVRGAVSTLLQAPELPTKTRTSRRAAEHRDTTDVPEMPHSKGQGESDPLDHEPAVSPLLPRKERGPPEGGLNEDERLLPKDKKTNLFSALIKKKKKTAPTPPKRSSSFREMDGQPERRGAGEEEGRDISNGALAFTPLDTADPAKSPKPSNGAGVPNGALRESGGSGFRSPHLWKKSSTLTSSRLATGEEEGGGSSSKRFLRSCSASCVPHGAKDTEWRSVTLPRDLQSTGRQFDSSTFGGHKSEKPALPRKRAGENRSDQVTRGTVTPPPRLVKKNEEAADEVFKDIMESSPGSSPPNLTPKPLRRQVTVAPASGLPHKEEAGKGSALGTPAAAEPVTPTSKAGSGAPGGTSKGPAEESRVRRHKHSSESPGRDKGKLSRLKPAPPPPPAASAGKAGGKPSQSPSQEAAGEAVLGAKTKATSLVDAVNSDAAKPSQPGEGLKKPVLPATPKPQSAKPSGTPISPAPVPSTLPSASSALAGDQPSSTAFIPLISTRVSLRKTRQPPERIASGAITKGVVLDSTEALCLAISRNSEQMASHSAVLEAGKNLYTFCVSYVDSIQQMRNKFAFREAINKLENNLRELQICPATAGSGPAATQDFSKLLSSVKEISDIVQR
SMILES,ΔTm [1],ΔTm [2],ΔTm [3],ΔTm [4],ΔTm [5],ΔTm [6],ΔTm [7],ΔTm [8]
CCCOc1cc(OCCCCN(C)C)cc(Oc2cc3c(cc2NS(=O)(=O)c2ccc(OC)c(OC)c2)n(C)c(=O)n3C)c1,0.57 °C,0.5 °C,0.09 °C,0.22 °C,0.59 °C,0 °C,-0.88 °C,
CCOCC1(COCC)CCC(c2n[nH]cc2CN(C)CCNC)CC1,0.58 °C,-1.39 °C,-0.06 °C,0.56 °C,-1.08 °C,0.33 °C,-0.08 °C,-1.29 °C
O=C(c1cc(Cc2n[nH]c(=O)c3ccccc23)ccc1F)N1CCn2nc(C(F)(F)F)nc2C1,0.72 °C,-2.42 °C,0.1 °C,-0.28 °C,-0.21 °C,0.61 °C,-2.34 °C,-0.51 °C
N#Cc1cc2cc(CN3CCC(Nc4ncnc5sc(CC(F)(F)F)cc45)CC3)ccc2[nH]1,0.42 °C,1.04 °C,0.06 °C,1.89 °C,-0.5 °C,0.61 °C,-0.57 °C,1.28 °C
CCC[C@@H]1CNCc2c1[nH]c(=O)c(C#N)c2N1CCC2(CC1)CC2,0.32 °C,-1.86 °C,0.24 °C,0.29 °C,0.07 °C,-0.21 °C,-0.58 °C,-0.85 °C
NC(=O)c1ccc(Oc2ccc(C(N)=O)cc2)cc1,0.24 °C,-0.98 °C,-0.07 °C,0.22 °C,0.02 °C,0.14 °C,-1.15 °C,-0.86 °C
CN(C)Cc1ccc(S(=O)(=O)n2ccc(/C=C/C(=O)NO)c2)cc1,0.75 °C,-1.99 °C,0.61 °C,0.25 °C,-0.79 °C,-0.07 °C,-0.28 °C,-1.27 °C
O=C(Nc1ccccc1C(=O)O)c1cc(S(=O)(=O)c2ccccc2)ccc1Cl,0.57 °C,-2.4 °C,0.28 °C,-0.33 °C,0.26 °C,0.08 °C,-2.26 °C,1.1 °C
O=S(=O)(CSc1nnc(Br)n1Cc1ccc(Br)c2ccccc12)Nc1cccnc1,0.41 °C,-4.11 °C,-0.15 °C,-0.32 °C,-0.3 °C,0.05 °C,-1.41 °C,-0.15 °C
COC(=O)CC[C@H](NC(=O)[C@H](Cc1c[nH]c2ccccc12)NC(=O)OCc1ccccc1)C(=O)N[C@@H](Cc1cnc[nH]1)C(=O)N[C@@H](CC(=O)OC)C(=O)CF (Cbz-WE(OMe)HD(OMe)-CH2F),0.62 °C,-1.63 °C,0.18 °C,0.21 °C,-0.68 °C,-0.1 °C,-0.45 °C,-0.87 °C
Cc1cc2cc(NS(=O)(=O)c3ccc(C#N)cc3)ccc2n(C)c1=O,0.57 °C,-0.91 °C,0.09 °C,0.09 °C,0.03 °C,-3 °C,-1.09 °C,0.17 °C
CC(C)[C@H](NC(=O)[C@H](CCC(=O)O)NC(=O)[C@H](C)NC(=O)OC(C)(C)C)C(=O)N[C@H](C=O)CC(=O)O (Boc-AEVD-aldehyde),0.28 °C,-2.26 °C,-0.28 °C,-0.09 °C,-1.03 °C,-0.49 °C,-1.35 °C,-0.84 °C
Cc1cc(-n2cccc2)c(S(C)(=O)=O)cc1C(=O)N=C(N)N,0.53 °C,-2.59 °C,-0.16 °C,-0.26 °C,-0.28 °C,0.62 °C,-2.33 °C,-0.16 °C
Cc1cc(/N=N/c2ccc(S(=O)(=O)NC3CCCC3)cc2)c(N)cc1O,0.4 °C,7.29 °C,4.93 °C,1.1 °C,4.28 °C,2.73 °C,0.42 °C,2.48 °C
O=C(NCCCn1ccnc1)c1cc2nc(-c3ccccc3)cc(-c3ccccc3)n2n1,0.26 °C,-2.23 °C,-0.13 °C,0.15 °C,-0.59 °C,-2.4 °C,-0.86 °C,-0.04 °C
CCCSc1nc2c(c(=O)n1-c1ccccc1)SCC2,-0.05 °C,1.58 °C,-0.05 °C,-0.11 °C,-0.82 °C,1.06 °C,0.01 °C,0.72 °C
NC(=O)[C@H]1CCCCc2c1[nH]c1ccc(Cl)cc21,1.15 °C,-1.22 °C,0.22 °C,0.38 °C,0.6 °C,-0.5 °C,1.7 °C,0.16 °C
Cc1cc(OCCCNCCC(N)=O)ccc1Cc1c(O[C@@H]2O[C@H](CO)[C@@H](O)[C@H](O)[C@H]2O)n[nH]c1C(C)C,0.54 °C,-1.5 °C,0.03 °C,-0.12 °C,-0.7 °C,0.24 °C,-2.37 °C,-0.75 °C
COc1cc2c(NC3CCN(C)CC3)nc(N3CCCN(C)CC3)nc2cc1OCCCN(C)C,0.04 °C,-1.01 °C,0.12 °C,0.25 °C,-0.54 °C,0.4 °C,-1.36 °C,-0.25 °C
OC[C@H]1O[C@@H](c2ccc(Cl)c(Cc3ccc(O[C@H]4CCOC4)cc3)c2)[C@H](O)[C@@H](O)[C@@H]1O,0.58 °C,-2.67 °C,-0.08 °C,-0.33 °C,-0.36 °C,0.5 °C,-1.72 °C,-0.73 °C
Cn1cc(NC(=O)c2cc(F)cc(F)c2)c(C(=O)NC2CCNCC2)n1,0.23 °C,-2.12 °C,-0.02 °C,1.02 °C,-0.14 °C,-0.35 °C,-0.65 °C,-0.68 °C
N#C[C@@H]1CCCN1C(=O)[C@@H]1CCCN1C(=O)CCCc1ccccc1,0.07 °C,-2.61 °C,0.09 °C,0.05 °C,-0.27 °C,0.11 °C,-1.43 °C,-0.5 °C
